{"source": "PubChem BioAssay AID2158", "about": "(National Center for Advancing Translational Sciences (NCATS), 2009)", "note": "Records with an inconclusive call do not appear. Activity calls are given as the source filed them. Calls come from the whole dose curve; as a rule, active = well fitted inhibition curve with a large enough effect; inconclusive = small, poorly fitted or top-dose-only effect; inactive = no such curve, though single readings can be large or run the other way. Potency is the fitted concentration of half-maximal effect.", "data": [{"target": "Cruzipain (Trypanosoma cruzi) (UniProt P25779)", "sequence (P25779 123-467 limits assumed)": "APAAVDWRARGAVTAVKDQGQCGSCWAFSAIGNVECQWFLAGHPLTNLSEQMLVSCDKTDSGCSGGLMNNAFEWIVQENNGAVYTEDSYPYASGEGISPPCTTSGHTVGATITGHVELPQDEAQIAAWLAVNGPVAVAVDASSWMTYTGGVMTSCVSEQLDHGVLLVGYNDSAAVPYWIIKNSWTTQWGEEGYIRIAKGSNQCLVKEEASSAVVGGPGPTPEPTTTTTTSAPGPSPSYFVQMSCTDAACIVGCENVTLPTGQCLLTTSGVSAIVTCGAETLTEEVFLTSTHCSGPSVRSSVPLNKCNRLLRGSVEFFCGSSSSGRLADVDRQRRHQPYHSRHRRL", "experiment": "Confirmation qHTS Assay for Inhibitors of Cruzain; note: nearly all actives have a fitted effect of over 40% in size;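 for activity change, negative = inhibition: plate controls were uninhibited enzyme control for no effect and buffer wells lacking enzyme for full effect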", "details": "purified cruzain, Z-FR-AMC fluorescence, 0.01% Triton", "outline": "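Purified cruzain, 1.5 nM, pre-incubated 15 min at room temperature with compound in 100 mM sodium acetate pH 5.5, 5 mM DTT, 0.01% Triton X-100. Then 2 uM Z-FR-AMC added; AMC fluorescence (ex 360/em 450 nm) increase over 60 s gave reaction progress.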", "values": [{"smiles": "O=C(CNC(=O)c1ccc(Cl)cc1)OC(C(=O)Nc1cc(C(F)(F)F)ccc1Cl)c1ccccc1", "note": "(stereo not given)", "Potency": "10 µM (active)"}, {"smiles": "Cc1ccc(C)c(CN2C(=O)c3ccccc3Sc3ccc(C(=O)NCc4ccc5c(c4)OCO5)cc32)c1", "activity change, negative = inhibition": "-8.53% (inactive)"}, {"smiles": "Cc1cc2c(C)cc(=O)oc2c2c1NCCC2", "activity change, negative = inhibition": "-19.4% (inactive)"}, {"smiles": "NC(=O)C(OC(=O)CNC(=O)C1CCCCC1)c1ccccc1", "note": "(stereo not given)", "Potency": "2.51 µM (active)"}, {"smiles": "N#Cc1nc(N2CCCC2)nc(N(c2ccccc2)c2ccccc2)n1", "Potency": "1 µM (active)"}, {"smiles": "NC(=S)N/N=C\\c1ccc(-c2cccc(Cl)c2Cl)o1", "Potency": "1 µM (active)"}, {"smiles": "CCn1cnc2c(Nc3cc(F)cc(F)c3)nc(C#N)nc21", "Potency": "0.01 µM (active)"}, {"smiles": "CCn1cnc2c(NCc3cccnc3)nc(C#N)nc21", "activity change, negative = inhibition": "-4.84% (inactive)"}, {"smiles": "O=C(CNC(=O)c1ccc([N+](=O)[O-])cc1)OC(C(=O)Nc1cc(C(F)(F)F)ccc1Cl)c1ccccc1", "note": "(stereo not given)", "Potency": "12.6 µM (active)"}, {"smiles": "O=C(CNC(=O)c1ccccc1)OCC(=O)c1ccccc1", "Potency": "15.8 µM (active)"}, {"smiles": "Cc1cccc(C(=O)NCC(=O)OC(C(=O)Nc2cc(C(F)(F)F)ccc2Cl)c2ccccc2)c1", "note": "(stereo not given)", "Potency": "7.94 µM (active)"}, {"smiles": "O=C(COC(=O)CNC(=O)C1CCCCC1)Nc1ccccc1Cl", "Potency": "3.98 µM (active)"}, {"smiles": "CCC(C)NC(=O)c1ccc2nc(-c3cccs3)c(-c3cccs3)nc2c1", "note": "(stereo not given)", "activity change, negative = inhibition": "-5.12% (inactive)"}, {"smiles": "O=C(O)c1c(Sc2ccccc2)c2cc(Cl)ccc2n1Cc1ccc(Cl)cc1", "Potency": "8.91 µM (active)"}, {"smiles": "COC(=O)CCC(C)C1CCC2C3C(O)C[C@@H]4CC(O)CC[C@@]4(C)C3CC(O)[C@]12C", "note": "(stereo not given in full)", "activity change, negative = inhibition": "-0.647% (inactive)"}]}]}
